FUS yeast rescue: FUS proteinopathy suppression in yeast | Potency, µM (top dose mostly 76.6 µM), most hits filed as activators | S. cerevisiae FUS-expressing, growth rescue, OD600, 24 h | actives 0.24% (n = 390,000) | AID 1347120;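 also: plate controls were DMSO vehicle for no effect and reference control for full effect; nearly all actives have a fitted effect of over 55% in size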
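Restored growth of FUS-toxic S. cerevisiae, read as 600 nm absorbance after 24 h at 30C in galactose medium (starting OD 0.005). Controls CP55940 and DMSO.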
TDP43 rescue: inhibitors of TDP-43 toxicity in yeast; Potency, µM (doses to about 46.1 µM), without a hit: top-dose growth rescue (activation), most hits filed as activators; actives 1.8% (n = 410,000); TDP-43 expressing yeast growth rescue, BacTiter-Glo, 24 h; AID 652104; also: % of control where 0% means no effect; nearly all actives have a fitted effect of over 50% in size
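Yeast expressing TDP-43 (pregrown in raffinose, seeded at OD600=0.02 in galactose medium) exposed to compounds 24 hr at 30 deg C. Growth read by BacTiter-Glo luminescence; rescue of toxicity appears as increased signal.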
Abeta rescue: A-beta toxicity reversal in yeast; yeast expressing A-beta42, growth rescue, OD600, 48 h; response scale: 0% DMSO, 100% iron-clioquinol control; actives 0.063% (n = 410,000); Potency, µM (titrated, usually from 46.1 µM), actives largely listed as activators; AID 1347071; also: nearly all actives have a fitted effect of over 55% in size
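Yeast A-beta toxicity model in growth medium with pinned compounds, 48 h at 30 C; growth read as absorbance at 600 nm. Normalized to FeCl3/clioquinol equimolar mix (positive) and DMSO (negative).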
aSyn rescue: rescues yeast growth from alpha-synuclein toxicity; Yeast expressing alpha-synuclein, growth rescue, BacTiter-Glo, 24 h; Potency, µM (doses to about 46.1 µM), for inactives: at the top dose growth rescue (activation), usual class: activators; actives 0.14% (n = 370,000); AID 652106; also: % of control where 0% means no effect; nearly all actives have a fitted effect of over 65% in size
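Screening used galactose-induced yeast with toxic alpha-synuclein levels, exposed to compound for 24 hr at 30 deg C. Cell growth, read with BacTiter-Glo luminescence, gave the measured signal.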
The depositor's hits bear a star; i = inactive; ? = inconclusive; / = no result given. Most compounds without a hit are left out; they make up all but 2.1% or so of the library. Calls follow the shape of the dose curve; as a rule, active = well fitted curve in the direction sought with a large enough effect; inconclusive = small, poorly fitted or top-dose-only effect, or another doubt; inactive = no such curve, though single readings can be large; an effect the other way counts as inactive or inconclusive. Potency is read from the fitted curve at half-maximal effect.

SMILES	FUS yeast rescue	TDP43 rescue	Abeta rescue	aSyn rescue
c1ccc2c(c1)OCC(c1csc3ncnc(N4CCCCC4)c13)O2 (configuration not stated)	i	-10%	i	-8%
Cc1ccc(C(C)C)c(OCc2ccc(C(=O)N/N=C/c3ccc(O)c(O)c3)cc2)c1	i	22%	i	-15%
Cc1ccc(N(C)C(=O)c2ccc3c(Cl)c4c(nc3c2)CCC4)cc1C	?	25µM*	i	?
O=C(O)c1ccccc1C(=O)N1N=C2/C(=C/c3cccc([N+](=O)[O-])c3)CCCC2C1c1cccc([N+](=O)[O-])c1 (configuration not stated)	25µM*	-13%	i	1%
O=C(NN=C1c2ccccc2-c2ccccc21)c1ccccc1	i	17%	i	-4%
Oc1ccccc1Cc1c(O)ccc2ccccc12	i	16µM*	i	18%
CCCCNC(=O)C1CCCN1C(=O)Nc1ccc(Cl)cc1 (configuration not stated)	i	/	/	/
Cc1cc(C)n2c(SCc3ccc(C#N)cc3)nnc2n1	i	22µM*	i	0%
CCCC[C@H]1C2CC(OC(=O)Nc3ccccc3C(F)(F)F)C(C2)[C@H]2CCCCN21 (some centres not stated)	i	/	/	/
Cn1c2ccccc2c2cc(C(=O)N3CCOCC3)sc21	i	14µM*	i	3%
O=C(NC(=S)N1CCN(c2ccc(C(F)(F)F)cc2[N+](=O)[O-])CC1)c1cccs1	/	20µM*	i	-3%
C[C@H](NS(=O)(=O)c1ccc([N+](=O)[O-])cc1)C(=O)NCCNC(=O)[C@@H](C)NS(=O)(=O)c1ccc([N+](=O)[O-])cc1	i	/	/	/
COc1cc(-c2nn3c(C4CCCCC4)nnc3s2)cc(OC)c1OC	i	-10%	i	0%
CCC(=O)c1ccc(OCc2ccc(C(=O)OC)cc2)c(OC)c1	i	20%	i	-12%
CCOC(=O)c1c(C)sc2c1N(C(=O)CCl)c1cc(Cl)ccc1S2	/	20µM*	i	2%
CC(C)(C)n1nc(-c2ccc(F)cc2)c2c(N)ncnc21	i	-62%	i	?
CC(=O)c1cccc(Nc2nc(-c3cccc(C)c3)nc3ccccc23)c1	?	16µM*	i	/
Cc1cccc(-n2nnc(C(=O)NC3CCCc4ccccc43)c2N)c1 (configuration not stated)	i	16µM*	i	0%
COc1cc(N=Nc2ccc(Br)cc2)cc(C=O)c1O	i	13µM*	i	-38%
COc1cccc2cc(/C(=N/O)c3ccccc3)oc12	i	11µM*	i	16%
Cc1cccc(Cn2cc(CN3CC(N(C)CCCOC(=O)c4cc(C)cc(C)c4)CS3(=O)=O)nn2)c1 (configuration not stated)	i	/	/	/
c1csc(-c2csc(-c3cccs3)n2)c1	i	13µM*	i	0%
Cc1ccccc1C(=O)/C(C#N)=N/Nc1c(C)n(C)n(-c2ccccc2)c1=O	/	35µM*	i	16µM*
CCOc1ccc(CCN2C(=S)N([C@@H](Cc3ccccc3)CN3CCCC3CN3C(=S)NC[C@@H]3Cc3ccccc3)C[C@@H]2Cc2ccc(O)cc2)cc1 (some centres not stated)	11µM*	-23%	i	-27%
Cc1cc(NC(=O)c2cc(-c3ccccc3Cl)nc3ccccc23)no1	i	14µM*	i	2%
SMILES	FUS yeast rescue	TDP43 rescue	Abeta rescue	aSyn rescue
Cc1ccccc1OCc1nc2c3cnn(-c4cccc(F)c4)c3ncn2n1	i	24%	i	/
COc1cccc(C(=O)N/N=C/C(Br)=C/c2ccccc2)c1	i	20µM*	i	12%
O=C(c1ccco1)N(Cc1ccc([N+](=O)[O-])cc1)c1ccc(Cl)cc1	i	22µM*	i	10%
Cc1c(C(=O)N(C)Cc2ccc(F)cc2)sc(=O)n1Cc1ccc(Cl)c(Cl)c1	i	22µM*	?	?
Cc1cc(Nc2cccc(Cl)c2)nc2ccc(NC(=O)Cc3ccc(Cl)cc3)cc12	?	?	i	/
CN(C)c1ccc(/C=C/c2ccnc3c(Cl)ccc(Cl)c23)cc1	/	/	/	-6%
Cc1[nH]c2ccccc2c1C(=O)C(C)Sc1nc2ccccc2c(=O)n1Cc1cccnc1 (configuration not stated)	/	/	/	-1%
O=C1c2ccccc2CCC12N=NCC2c1ccc(Cl)cc1 (configuration not stated)	i	?	i	14%
COc1ccc(S[C@]2(C(=O)N3CCOCC3)CC(=O)N(C(=O)C3CC3)[C@@H]2c2ccc(OC)cc2)cc1	i	/	/	/
COc1ccccc1N1CCN(C(=O)Cc2ccc(Cl)cc2)CC1	i	2%	i	21%
COc1ccc(/C(N)=N/OC(=O)C2CCCCC2)cc1	i	16µM*	i	-10%
O=C(Nc1ccccc1Sc1ccccc1)c1ccccc1	i	11µM*	?	-1%
Clc1ccc(Sc2cc(Cl)c(-c3ccccc3)nn2)cc1	i	7.9µM*	i	-19%
CCCOc1nccc2c1n(C)c(=O)n2C	i	/	/	/
Cc1ccc2nc(N3CCN(C(=O)C4COc5ccccc5O4)CC3)sc2c1 (configuration not stated)	i	20µM*	i	/
COc1cc(-c2cc3nc(NCc4cccs4)ccn3n2)cc(OC)c1OC	i	35µM*	i	-22%
c1ccc(N2CCN(c3nc4ccccc4n4cnnc34)CC2)cc1	i	35µM*	i	5%
CC(C)OC(=O)CC(=O)c1sc2nc3c(cc2c1N)CN(C)CC3	13µM*	8%	i	-2%
CCCCC(=O)Nc1ccc(C(=O)NCC2COc3ccccc3O2)cc1 (configuration not stated)	i	/	/	/
COc1cc(C=Nn2c(-c3ccc(F)cc3)n[nH]c2=S)ccc1OCc1ccccc1	i	/	/	/
Cc1ccc(S(=O)(=O)N2CCCC2C(=O)Nc2nc3ccccc3s2)cc1 (configuration not stated)	i	7%	i	12%
O=C(NCC1CCCO1)c1ccc(C(=O)NCC2CCCO2)cc1 (configuration not stated)	i	-20%	i	3%
Cc1[nH]nc2ncc(C(=O)c3ccccc3O)cc12	13µM*	19%	i	-6%
O=C(CSCc1ccccc1)N=Nc1c(O)[nH]c2ccccc12	/	-1%	i	0%
C[C@H]([C@@H](N)C(=O)N[C@@H](C(=O)O)[C@@H]1O[C@H](n2ccc(=O)[nH]c2=O)[C@@H](O)[C@H]1O)[C@@H](O)c1ccc(O)cn1	i	4.5µM*	?	0%
SMILES	FUS yeast rescue	TDP43 rescue	Abeta rescue	aSyn rescue
COc1ccc(Cl)cc1NS(=O)(=O)c1ccc(OC)c(OC)c1	i	-7%	i	-2%
CC(/C=N\NC(=O)CSc1nnc(-c2ccc(Br)cc2)n1-c1ccccc1)=C\c1ccco1	i	/	/	/
CCC/C(=C1/c2ccccc2C(=O)N1c1ccccc1)c1ccc2[nH]ccc2c1	i	14µM*	i	-44%
COc1ccc(OC)c(NC(=O)CC2SC(=Nc3ccccc3)N(CCc3ccccn3)C2=O)c1 (configuration not stated)	35µM*	2%	i	8%
COc1cc(C(O)c2nc(-c3cccc(F)c3)cs2)ccc1F (configuration not stated)	i	16µM*	i	?
COc1ccc(N2CCN(C(=O)CCc3c(C)nc4c(-c5ccccc5)c(C)nn4c3C)CC2)cc1	?	22µM*	i	/
C[C@H]1[C@@H](C(=O)N2CCCC2)Cc2nc3ccccc3nc2C[C@@H]1c1ccccc1	i	/	/	/
COc1cccc(C2=NO[C@@H]3C(=O)N(c4ccc5c(c4)OCCO5)C(=O)[C@H]23)c1OC	i	-3%	i	-1%

Assay outcomes deposited in PubChem BioAssay by National Center for Advancing Translational Sciences (NCATS).
